Compound activity deposited in PubChem by National Center for Advancing Translational Sciences (NCATS).
Pf Dd2 growth: blocks in vitro growth of P. falciparum Dd2; Potency, µM (titrated, usually from 28.9 µM), most hits filed as inhibitors; P. falciparum Dd2 growth, SYBR Green, 72 h; hit rate 4.3% among 120,000; active = well fitted inhibition curve with a large enough effect; note: nearly all actives have a fitted effect of over 65% in size
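Infected erythrocytes (Dd2, 0.3% parasitemia, 2.5% hematocrit final) are added to compound in RPMI-1640/Albumax II medium, grown 72 h at 37C in low oxygen, then lysed with saponin/Triton-X containing SYBR Green and read by fluorescence.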
Each line names hits and unclear results; the compound was inactive in the other large screens. The full list was thinned out, with hits kept by preference.

O=C(CSc1nc(=O)[nH]c2c1CCC2)NCc1ccccc1	none
COc1ccccc1CC(=O)N1CCC2(CC1)NC(=O)N(Cc1ccccc1)C2=O	none
Cc1ccc(-c2nnc(C3CN(C(=O)c4cccc(C)c4)CC34CCOCC4)o2)cc1 (stereo not given)	none
O=C(NC1CCN(c2cc(-c3cccs3)[nH]n2)CC1)c1ccc(F)c(Cl)c1	none
COCCN1C(=O)c2ccccc2C(C(=O)Nc2nc3ccccc3[nH]2)C12CCCCC2 (stereo not given)	Pf Dd2 growth 1.8µM
CN1CCN(c2nc3c(c(=O)[nH]2)CCN(Cc2ccccc2Br)CC3)CC1	none
COc1ncccc1-c1ccc2ncn(Cc3ccccn3)c(=O)c2n1	none
CC(C)C(=O)N1Cc2ccccc2CC2(CCCN(Cc3ccccc3)C2)C1 (stereo not given)	Pf Dd2 growth 3.55µM
O=C1CC(c2ccccc2)N(C(=O)NCc2ccccc2)CCCCCN1 (stereo not given)	none
CCN(CC)C(=O)CC[C@@H]1CNC(=O)[C@@H]2C[C@H](NCc3ccc(OC)cc3)CN12	none
COCC(=O)NC1(Cc2cc(-c3ccc(OC)cc3)on2)COC1	none
O=C(NCC1Cn2cccc2C(=O)N1Cc1ccccc1)NC1CCCC1 (stereo not given)	none
COc1ccc(C(=O)N2CCC3(CC2)NC(=O)N(Cc2ccc(Cl)cc2)C3=O)cc1	none
CCCNC(=O)O[C@@H]1CC[C@]2(C)[C@H](CC[C@@H](O)[C@H]2CC(=O)N2CCCC2)[C@]1(C)CO	none
COc1cccc(-c2cc3c(=O)n(CCNC(=O)c4ccc(C(C)(C)C)cc4)ccn3n2)c1	Pf Dd2 growth 1.1µM
Cc1ccc(C2(O)CCN(C(=O)c3cc4c(s3)CCCC4)CC2)nc1	none
O=C1CCCN1CCN1CCOc2c(O)cc(-c3csc4ccccc34)cc2C1	Pf Dd2 growth 11µM
CCC(=O)N1CCc2cc(Br)cc(S(=O)(=O)NCc3ccccc3)c21	none
CN(CCc1noc(C2CN(C(=O)CN3CCCCCC3)C2)n1)S(C)(=O)=O	none
Cn1nnnc1C1CCCN(C(=O)Nc2ccccc2)C1 (stereo not given)	none
CC(C)C(=O)N1CCC2(CC1)OCC(C(=O)NCc1ccc(F)cc1)N2C(=O)c1ccccc1 (stereo not given)	none
COC[C@@H]1CN(S(=O)(=O)c2ccc(C)cc2)C[C@H]1c1nc(C)no1	none
Cc1ocnc1C(=O)N1CC[C@@H]2[C@@H](CCC(=O)N2CCc2cnc[nH]2)C1	none
CCC(=O)N1CCC(Cc2nc(-c3ccccc3)n[nH]2)CC1	none
O=C(NCCc1ccccn1)c1cnc2c(c1)N(C(=O)CCc1ccccc1)CCC2	none
COc1ccc(C2Cn3nnc(C(=O)NC4CCCCCCC4)c3CO2)cc1 (stereo not given)	Pf Dd2 growth 8.9µM
CN(Cc1ccc2nsnc2c1)C(=O)c1ccc(N2CCCC2=O)cc1	none
CN(C)c1cc(N2CCCC(NC(=O)c3ccncc3)C2)ncn1 (stereo not given)	none
CN(C)C(=O)c1nc(-c2cccc(F)c2)c2cnccn12	none
CCN1CCCN(C(=O)c2cccnc2)CC12CCOCC2	none
COc1ccc(C(=O)NCCc2noc(C3CC3)n2)c(OC)n1	none
COc1ccc(C(=O)N2CCCN(c3cc(-c4ccc(C)c(C)c4)[nH]n3)CC2)c(OC)n1	none
CC(C)(C)CC(=O)N[C@H]1C[C@@H](Cc2cc(COc3ccccc3)on2)C1(C)C	none
FC(F)(F)CN1C2CCC1CN(c1nccc(Nc3ccccc3Cl)n1)C2	Pf Dd2 growth 8.9µM
CN(C(=O)CSc1nc2ccc(NC(=O)c3cccc(F)c3)cc2s1)c1ccccc1	none
CCN1CCN(CC(O)COc2cccc(CN(C)Cc3cc(C)on3)c2)CC1 (stereo not given)	none
Cc1noc([C@@H]2C[C@H](NS(=O)(=O)c3cccs3)CN2C)n1	none
COc1ccc(-c2cc(-c3cnc4[nH]ccc4c3)cn3cncc23)cc1	Pf Dd2 growth 6.31µM
CCOc1ccc(C(=O)Nc2ccc(S(=O)(=O)N(Cc3ccccc3)c3ccccc3)cc2)cc1	Pf Dd2 growth 10µM
Cc1nn(Cc2ccccc2)c(C)c1[C@@H]1C=C[C@@H](NC(=O)CCC(=O)O)C1	none
O=C(c1ccc2c(c1)N(Cc1ccc(F)cc1)C(=O)c1ccccc1S2=O)N1CCOCC1 (stereo not given)	none
CCOc1ccc(NC(=O)c2c(NCc3ccc(C)o3)sc3c2CCCCC3)cc1	Pf Dd2 growth 11µM
CCOC(=O)c1c(NC(=O)c2ccc(C)c(C)c2)sc2c1CCCCC2	none
O=C(Cn1ccn2nc(-c3ccccc3)c(CO)c2c1=O)Nc1cccc(F)c1	none
O=C(NCc1nnc2n1C(C(=O)NCc1cccnc1)CC2)c1cccnc1 (stereo not given)	none
COc1ccc(C(=O)c2oc3ccccc3c2NC(=O)c2ccc(F)cc2)cc1	none
CCc1cccc(OCC(=O)c2ccc3c(c2)N(CC(=O)NCCc2ccccc2)C(=O)CO3)c1	none
CCC(CC)C(=O)N1CCC2(CC1)C(=O)N(C)c1ccccc12	none
COc1ccc(-n2nc(C(=O)N3CCN(c4ccccc4OC)CC3)c3c4ccccc4n(C)c3c2=O)cc1	none
COc1ccc(C(=O)N2CCC(c3n[nH]c(=O)n3Cc3ccc(F)cc3)CC2)cc1OC	none
Cc1ccc(S(=O)(=O)N2C[C@@H](F)C[C@H]2C(=O)N2CCc3ccccc3C2)cc1	none
CN1C(=O)C2(CCN(C(=O)CCc3ccccc3)C2)c2ccccc21 (stereo not given)	none
CC(C)(C)C(=O)N[C@H]1CO[C@H]2[C@@H]1OC[C@@H]2Nc1nccc(-c2cccc(C#N)c2)n1	none
CNC(=O)[C@@H]1C[C@H](Oc2ccccc2)CN1C(=O)c1ccc(C)nc1	none
Cc1ccc(/C=C/c2onc(C)c2S(=O)(=O)N2CCC(C(=O)N3CCC(N(C)C(C)C)CC3)CC2)cc1	Pf Dd2 growth 10µM
O=C1c2ccccc2CN1C1CCN([S+](=O)([O-])c2cccs2)CC1	none
CCCCOc1ccc(C(=O)Nc2sc3c(c2C(=O)OCC)CCCCC3)cc1	none
COc1ccccc1NC(=O)c1sc2nc(C)c(C(=O)Nc3ccc(C)cc3C)c(-c3ccccc3Cl)c2c1N	Pf Dd2 growth 5.6µM
COC(=O)[C@@H](C)NC(=O)[C@H]1CN(S(=O)(=O)c2ccccc2)CCN1C(=O)NC1CCCCC1	none
CCOc1ccccc1CNC(=O)c1ccc2c(c1)sc1nc(-c3cccc(OC)c3)cn12	Pf Dd2 growth 11µM
COc1ccc2nc(C[C@@H]3C[C@@H](C(C)C)[C@H](CNC(=O)[C@@H]4CCCC[C@@H]4C(=O)O)C=C3C)[nH]c2c1	none
O=[S+]([O-])(c1cccc(C(F)(F)F)c1)N1CCn2c(nnc2-c2ccccc2)C1	none
CC1=C[C@@H](CNC(=O)c2cccnc2)[C@H](C(C)C)C[C@H]1CC(=O)N1CCN(C)CC1	none
COc1cccc(CN2C(=O)C3(SCC(=O)N3c3ccc(C)c(Cl)c3)c3ccccc32)c1 (stereo not given)	none
Cc1nc(C(=O)N2C[C@@H](COCC3CC3)[C@H](c3ccncc3)C2)co1	none
Cc1nn(-c2ccc(C(C)C)cc2)c(C)c1[C@@H]1C=C[C@@H](NCc2cccc(Cl)c2)C1	none
CCOc1ncccc1C(=O)NC(C)c1cnc(-c2ccncc2)nc1C (stereo not given)	none
CCc1ccccc1N1C(=O)N(CC(=O)c2ccc(OC)cc2)c2ccccc2S1(=O)=O	none
COc1ccc(CN2Cc3[nH]cnc3C[C@H]2C(=O)NC2CCCCC2)c2ccccc12	Pf Dd2 growth 11.2µM
Clc1ccccc1C1(c2ccnc(C3CCCC3)n2)CCNCC1	Pf Dd2 growth 4µM
CCc1ccccc1S(=O)(=O)N1CCN(C2CCN(CCC(C)C)C2=O)CC1 (stereo not given)	Pf Dd2 growth 10µM
CCCCC1C=CCN1C(=O)c1cc(COc2ccc(F)cc2F)[nH]n1 (stereo not given)	none
CC(=O)c1c(C)nn(CC(=O)N2CCCC(c3cccc(C(=O)O)c3)C2)c1C (stereo not given)	none
Cc1ccc(C2Cn3nnc(C(=O)N4CCC(C(=O)Nc5cccc(Cl)c5)CC4)c3CO2)cc1 (stereo not given)	none
Fc1ccc(C2=CC(c3ccc(F)cc3)n3c(nc4ccccc43)N2)cc1 (stereo not given)	none
O=C(c1cccnc1)N1CCC2(CC1)C(=O)NN=C2c1cccnc1	none
